Consider 61 compounds from PubChem BioAssay AID1619 (SRMLSC, 2009).

In general, inhibition refers to the relative decrease from the control value, in per cent.

Structures are written as SMILES. Hit rate of the full screen: of about 220,000 compounds, about 830 (0.38%) were called active.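 Rule for the calls: active = compound inhibiting the enzyme by more than half at any dose during confirmatory dose-response retesting; inconclusive = strong single-dose inhibitors picked by rank but not retested; inactive = the rest.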 The list is a sample of the results. Potency and affinity values are given separately.

The target of the assay is Leucine aminopeptidase (Plasmodium falciparum (isolate 3D7)) (UniProt Q8IL11). Nature of the assay: P. falciparum M17LAP inhibitors, primary screen, biochemical, fluorogenic H-Leu-NHMec substrate, 1536-well (AID 1619).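 Note: plate controls were full reaction with DMSO carrier for no effect and no enzyme background for full effect.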 As to conditions: recombinant M17LAP, H-Leu-NHMec fluorogenic kinetic assay; at 30 µM; active compounds read high.
Sequence of Leucine aminopeptidase (Plasmodium falciparum (isolate 3D7)) (Q8IL11 whole entry, looked up): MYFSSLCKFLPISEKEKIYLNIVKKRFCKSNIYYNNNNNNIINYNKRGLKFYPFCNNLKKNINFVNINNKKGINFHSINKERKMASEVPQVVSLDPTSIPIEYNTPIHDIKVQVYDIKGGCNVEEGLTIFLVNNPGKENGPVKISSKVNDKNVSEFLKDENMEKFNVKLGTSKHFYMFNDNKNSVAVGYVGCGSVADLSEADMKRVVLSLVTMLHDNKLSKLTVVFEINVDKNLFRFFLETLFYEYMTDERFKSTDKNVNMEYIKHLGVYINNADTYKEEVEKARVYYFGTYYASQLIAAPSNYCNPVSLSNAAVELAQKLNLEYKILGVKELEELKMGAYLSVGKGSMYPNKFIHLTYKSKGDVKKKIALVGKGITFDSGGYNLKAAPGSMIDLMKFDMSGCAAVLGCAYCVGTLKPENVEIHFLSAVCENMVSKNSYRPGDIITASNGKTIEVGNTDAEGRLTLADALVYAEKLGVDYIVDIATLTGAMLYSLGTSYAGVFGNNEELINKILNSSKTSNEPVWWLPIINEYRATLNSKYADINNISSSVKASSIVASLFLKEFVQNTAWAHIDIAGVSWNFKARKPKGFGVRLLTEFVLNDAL
`COc1ccccc1Cn1[nH]nnc1=S`: the inhibition was 5.05% (inactive).

For `COc1ccc([C@H]2[C@H](C(=O)OC(C)(C)C)N3N=Cc4ccccc4C3C23C(=O)c2ccccc2C3=O)c(OC)c1` (stereo partly specified), the inhibition was 34.9% (inactive).

Regarding `COc1ccc([C@H]2[C@H](C(=O)OC(C)(C)C)N3N=Cc4ccccc4C3C23C(=O)c2ccccc2C3=O)cc1OC` (stereo partly specified), the inhibition was 21.8% (inactive).

As to `CC(C)CCn1nnnc1C(c1ccc(N(C)C)cc1)N1CCN(C(=O)c2ccco2)CC1` (stereo unspecified), the inhibition was 8.08% (inactive).

`COC(=O)c1cc(NC(=O)C2CC2)cc(C(=O)OC)c1`: the inhibition was 4.68% (inactive).

Turning to `O=C(NNC(=O)C1CC1c1ccccc1)Nc1cccc(Cl)c1` (stereo unspecified), the inhibition was -2.69% (inactive).

Regarding `COC(=O)c1cc(C)sc1NC(=O)C1CC=CCC1C(=O)O` (stereo unspecified), the inhibition is 36.3% (inactive).

`O=C(O)C1CC=CCC1C(=O)Nc1cccnc1` (stereo unspecified): the inhibition was 20.5% (inactive).

Turning to `CC1=C(C)CC(C(=O)NNC(=O)c2cccc(Cl)c2)C(C(=O)O)C1` (stereo unspecified), the inhibition was 27.5% (inactive).

Regarding `O=C(O)C1CC=CCC1C(=O)NNc1ccccc1` (stereo unspecified), the inhibition was 1.11% (inactive).

Consider `O=C(O)c1ccc(NC(=O)C2CC=CCC2C(=O)O)cc1` (stereo unspecified), for which the inhibition was 2.25% (inactive).

Take `O=C(CCSc1ccccc1)NC1CCCCCC1`: the inhibition is 2.59% (inactive).

`COc1ccc(C(=O)NCCCCCC(=O)N/N=C/c2ccco2)cc1OC`: the inhibition was -1.79% (inactive).

Consider `C=CCn1c(-c2ccc(OC)c(OC)c2)n[nH]c1=S`, for which the inhibition is 13.8% (inactive).

Regarding `COc1ccc(S(=O)(=O)Nc2ccc3c(c2)OCO3)cc1`, the inhibition was -4.98% (inactive).

Turning to `COc1ccccc1NC(=S)NCCSc1ccc(Cl)cc1`, the inhibition is -3.97% (inactive).

In the case of `O=C(Nc1nccs1)c1ccc(S(=O)(=O)N2CCOCC2)cc1`, the inhibition was 7.17% (inactive).

In the case of `CCCC1=C(C(=O)OCC)C(c2ccncc2)n2ncnc2N1` (stereo unspecified), the inhibition is 5.84% (inactive).

For `CC1=CC(C#N)(C#N)C(C#N)(C#N)C(c2ccccc2)N1` (stereo unspecified), the inhibition is -40.9% (inactive).

For `O=C(O)C1CCCCC1C(=O)NCCc1cccc(Cl)c1` (stereo unspecified), the inhibition was 75% (inactive).

`O=C(O)C1CC=CCC1C(=O)Nc1cccc(C(=O)N2CCCCC2)c1` (stereo unspecified): the inhibition is 40.8% (inactive).

Turning to `O=C(O)C1CC=CCC1C(=O)NCCc1ccccc1` (stereo unspecified), the inhibition was 42% (inactive).

In the case of `O=C(O)C1CCCCC1C(=O)Nc1nccs1` (stereo unspecified), the inhibition is 15.9% (inactive).

On to `O=C(O)C1CC=CCC1C(=O)Nc1cccc([N+](=O)[O-])c1` (stereo unspecified), for which the inhibition was 14.2% (inactive).

Regarding `O=C(Nc1nccs1)c1ccc(NC(=O)c2ccco2)cc1`, the inhibition is 9.18% (inactive).

On to `O=C(O)C1C2C=CC(C2)C1C(=O)Nc1cccc(F)c1` (stereo unspecified), for which the inhibition is 23.1% (inactive).

In the case of `O=C(Nc1cccc([N+](=O)[O-])c1)C1C2CC/C=C\CCC21` (stereo unspecified), the inhibition was 0.68% (inactive).

For `O=C(Nc1nc(-c2ccccc2)cs1)C1c2ccccc2Oc2ccccc21`, the inhibition was 1.51% (inactive).

`Cc1ccc(Cn2c(=O)cc(C(=O)O)c3ccccc32)cc1`: the inhibition is -52.6% (inactive).

As to `CC(C)CC(=O)N1CCN(S(C)(=O)=O)CC1`, the inhibition was 9.33% (inactive).

Consider `CCCc1cc(C(=O)N2CCN(S(=O)(=O)c3ccc(OC)c(OC)c3)CC2)cs1`, for which the inhibition was -3.16% (inactive).

Turning to `COc1ccc(Cl)cc1C(=O)N(Cc1nc(-c2cccc(C)c2)no1)C(C)C`, the inhibition was -1.6% (inactive).

With `CC(C)(C)c1ccc(C(=O)Nc2ccc(O)c3c(=O)cc(-c4cccc(Cl)c4)oc23)cc1`, the inhibition is 0.21% (inactive).

For the compound `Cc1nnc(-c2cnn(C)c2N)n1CCCN(C)C`, the inhibition was -1.24% (inactive).

For `Cc1ccccc1N1CCN(C(=O)CN2C(=O)c3ccccc3C2=O)CC1`, the inhibition was -9.93% (inactive).

For `O=C(Nc1ccc2nsnc2c1)c1cccs1`, the inhibition was 6.9% (inactive).

Take `Cc1ccc(S(=O)(=O)Oc2ccccc2/C=N/Nc2ccc(C(=O)O)cc2)cc1`: the inhibition is 28% (inactive).

Turning to `CC(=O)CC(C)(C)Nc1nc2ccc([N+](=O)[O-])cc2o1`, the inhibition was 13.3% (inactive).

For the compound `COC(=O)c1ccc(C)c(NS(=O)(=O)c2ccc(C)c([N+](=O)[O-])c2)c1`, the inhibition is 1.7% (inactive).

Regarding `O=C1C2CCCN2C(c2ccc(F)cc2)N1c1nccs1` (stereo unspecified), the inhibition is 0.99% (inactive).

Consider `Cc1cccc(Oc2ccc(NC(=O)C3CC=CCC3C(=O)O)cc2)c1` (stereo unspecified), for which the inhibition is 2.18% (inactive).

For `Cc1cc(C)cc(Oc2ccc(NC(=O)C3CC=CCC3C(=O)O)cc2)c1` (stereo unspecified), the inhibition is 5.05% (inactive).

With `Cc1cccc(-n2c(CNC(=O)c3ccc(S(=O)(=O)N(C)C)cc3)nnc2SCC(=O)Nc2ccc(F)cc2)c1`, the inhibition is -5.07% (inactive).

For the compound `COc1cccc(CNc2nc3nc(C)cc(=O)n3[nH]2)c1`, the inhibition is -3.52% (inactive).

For the compound `CC(C)(C)c1ccc(OC(=O)CN2C(=O)C3C4CCC(C4)C3C2=O)cc1` (stereo unspecified), the inhibition is -0.46% (inactive).

On to `Cc1ccc(SCC(=O)Nc2ccccc2C(=O)O)cc1`, for which the inhibition was -12.3% (inactive).

`CC(=O)Nc1cccc(C(=O)Nc2ccccc2C(=O)O)c1`: the inhibition was 4.74% (inactive).

On to `CCOC(=O)c1cnc2c([N+](=O)[O-])cnn2c1C`, for which the inhibition is 12.8% (inactive).

For `Cc1c(C(=O)O)cnc2c([N+](=O)[O-])cnn12`, the inhibition was 12.2% (inactive).

For the compound `O=C(O)c1cc2ncc(-c3[nH]ncc3[N+](=O)[O-])cn2n1`, the inhibition is 15.3% (inactive).

Regarding `Cc1cnc2c(C(=O)O)cnn2c1`, the inhibition is 13.5% (inactive).

As to `Cc1ccc(NC(=O)/C(Cl)=C/c2ccccc2)cc1C`, the inhibition was 0.91% (inactive).

Take `Cc1ccc(S(=O)(=O)N2CCN(c3ccc([N+](=O)[O-])c(NCCN4CCOCC4)c3)CC2)cc1`: the inhibition is 3.35% (inactive).

For the compound `CC(=O)Nc1nc(C)c(Oc2ccc(Cl)cc2Cl)c(=O)[nH]1`, the inhibition was 7.16% (inactive).

`Cc1sc(NC(=O)c2cc3ccccc3oc2=O)c(C(=O)OC(C)C)c1-c1ccccc1`: the inhibition is 5.06% (inactive).

Regarding `CC(C)OC(=O)c1cc(NC(=O)C2C3CCC(O3)C2C(=O)O)cc(C(=O)OC(C)C)c1` (stereo unspecified), the inhibition was 2.91% (inactive).

Turning to `O=C(O)C1C2CCC(O2)C1C(=O)NCc1ccc(Cl)cc1` (stereo unspecified), the inhibition was 2.78% (inactive).

Consider `Cc1sc(NC(=O)C2C3CCC(O3)C2C(=O)O)nc1-c1ccc(CC(C)C)cc1` (stereo unspecified), for which the inhibition is 6.67% (inactive).

Regarding `O=C(c1cccc(C(F)(F)F)c1)N1CCc2c([nH]c3ccccc23)C1C(F)(F)F` (stereo unspecified), the inhibition is -3.58% (inactive).

Take `Cc1cc(C)n(C2CC(=O)N(c3cccc(Cl)c3)C2=O)n1` (stereo unspecified): the inhibition was 10.2% (inactive).

As to `CCOc1cc(/C=N/n2cnnc2)ccc1OS(=O)(=O)c1ccc(C)cc1`, the inhibition is -1.56% (inactive).
